# Assay results from PubChem BioAssay.
# Active and inactive are the calls of the source. Unless noted, the rule behind the calls is not given here.
# Tests used:
# [1] = resazurin metabolic signal in HepG2 cells – cell-based, resazurin fluorescence, 24 h, PK04 Diversity Set, profiling panel (AID 1172); conditions: HepG2 viability, higher = more signal; note: test concentration not given here
# [2] = budding yeast growth changes without added modifier – OD600, strain BY4716, 24 h, basal condition, primary screen (AID 1173); conditions: S. cerevisiae BY4716 growth, OD600, 24 h; higher = more signal, called active from +8 up or from −8 down
# [3] = viability profiling in MM1S myeloma cells – cell-based, resazurin fluorescence, basal, 24 h, PK04 Diversity Set, profiling panel (AID 1174); conditions: higher = more signal, called active from +8 up or from −8 down;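 note: MM1S multiple myeloma cell line; test concentration not given here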
# [4] = biological target: Dihydroorotate dehydrogenase (quinone), mitochondrial (Plasmodium falciparum (isolate 3D7)) (UniProt Q08210); assay: inhibition of P. falciparum DHODH – biochemical, C-terminal His tag, absorbance 600 nm, primary screen (AID 1175); conditions: PfDHODH enzyme, DCIP absorbance 600 nm; higher = more signal, called active from +8 up or from −8 down;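 note: recombinant parasite enzyme with a five histidine tag at its C terminus; test concentration not given here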
# [5] = inhibition of PAO1 biofilm formation – strain PAO1, LB-PBS medium, absorbance 600 nm, primary screen (AID 1176); note: test concentration not given here; conditions: P. aeruginosa PAO1 growth/biofilm, A600, 12 h; higher = more signal
# [6] = growth modulation of vineyard yeast isolate – strain RM11-1a, OD600, basal, 24 h, primary screen (AID 1177);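 note: cultures grown under basal conditions with no added stressor; test concentration not given here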; conditions: S. cerevisiae RM11-1a growth, OD600, 24 h; higher = more signal, called active from +8 up or from −8 down
# [7] = growth of efflux-deficient E. coli DRC39 – strain DRC39, OD650, 24 h, E. coli filamentation inducers, primary screen (AID 1178);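 note: growth measured as culture turbidity by optical density at 650 nm; test concentration not given here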; conditions: E. coli DRC39 acrAB, higher = more signal, called active from +8 up or from −8 down
# [8] = growth of efflux-deficient E. coli DRC39 – strain DRC39, OD650, 48 h, E. coli filamentation inducers, primary screen (AID 1179);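 note: screen aims at cell division blockers that make cells filament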; conditions: E. coli DRC39 delta-acrAB growth, higher = more signal, called active from +8 up or from −8 down
# [9] = viability profiling in RPMI8226 myeloma cells – cell-based, resazurin fluorescence, basal, 24 h, PK04 Diversity Set, profiling panel (AID 1180); conditions: higher = more signal;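 note: RPMI8826 multiple myeloma cell line at 5000 cells per well; test concentration not given here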
# [10] = biological target: E3 ubiquitin-protein ligase XIAP (Homo sapiens) (UniProt P98170); assay: small molecules binding XIAP protein – biophysical, small-molecule microarray, fluorescence 635 nm, primary screen (AID 1181); conditions: higher = more signal;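 note: score merges 667 nm emission and signal to noise over triplicate slides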
# E3 ubiquitin-protein ligase XIAP (Homo sapiens), sequence (P98170 whole entry, looked up): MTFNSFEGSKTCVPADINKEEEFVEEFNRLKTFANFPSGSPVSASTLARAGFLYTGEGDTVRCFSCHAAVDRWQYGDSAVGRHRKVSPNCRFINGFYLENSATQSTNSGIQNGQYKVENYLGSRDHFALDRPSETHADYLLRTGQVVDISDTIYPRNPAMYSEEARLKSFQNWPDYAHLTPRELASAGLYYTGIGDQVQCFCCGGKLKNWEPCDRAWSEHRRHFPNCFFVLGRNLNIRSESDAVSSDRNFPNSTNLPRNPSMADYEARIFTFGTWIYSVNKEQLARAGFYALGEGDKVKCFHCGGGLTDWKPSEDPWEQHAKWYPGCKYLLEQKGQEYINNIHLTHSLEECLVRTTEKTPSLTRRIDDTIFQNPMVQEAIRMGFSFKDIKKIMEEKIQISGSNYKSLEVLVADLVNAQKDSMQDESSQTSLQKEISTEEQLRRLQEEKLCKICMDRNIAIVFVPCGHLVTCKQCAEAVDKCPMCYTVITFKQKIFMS
# Dihydroorotate dehydrogenase (quinone), mitochondrial (Plasmodium falciparum (isolate 3D7)), sequence (Q08210 whole entry, looked up): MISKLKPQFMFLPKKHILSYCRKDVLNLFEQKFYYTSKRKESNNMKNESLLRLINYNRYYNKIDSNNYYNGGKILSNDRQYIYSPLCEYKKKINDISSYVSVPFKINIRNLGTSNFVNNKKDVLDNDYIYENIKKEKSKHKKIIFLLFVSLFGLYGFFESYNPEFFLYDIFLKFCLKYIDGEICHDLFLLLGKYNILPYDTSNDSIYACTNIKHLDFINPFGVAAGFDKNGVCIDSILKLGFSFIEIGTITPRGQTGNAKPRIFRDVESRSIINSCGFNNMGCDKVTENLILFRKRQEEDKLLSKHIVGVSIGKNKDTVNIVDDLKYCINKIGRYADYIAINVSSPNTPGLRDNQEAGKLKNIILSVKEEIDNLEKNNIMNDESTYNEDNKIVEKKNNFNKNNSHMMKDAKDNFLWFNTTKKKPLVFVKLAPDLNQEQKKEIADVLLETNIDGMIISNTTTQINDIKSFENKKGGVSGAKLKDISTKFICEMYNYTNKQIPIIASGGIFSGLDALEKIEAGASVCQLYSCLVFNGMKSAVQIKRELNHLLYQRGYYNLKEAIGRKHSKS
Structure (SMILES),z-score [1],z-score [2],z-score [3],composite z-score [4],z-score [5],z-score [6],z-score [7],z-score [8],z-score [9],composite z-score [10]
COC(=O)C[C@H]1O[C@]2(C(=O)N(C)c3ccccc32)[C@@H](C)[C@@H]1[Si](C)(C)c1ccccc1,1.45,-2.07 (inactive),0.317 (inactive),-0.343 (inactive),-1.24 (inactive),-0.136 (inactive),0.709 (inactive),-0.106 (inactive),1.22,0.135
CC(C)[Si]1(C(C)C)OCc2cc(-c3ccc(-c4ccc(Cl)c(Cl)c4)o3)nc(-c3ccc(Oc4ccccc4)cc3)c21,-0.213,-3.1 (inactive),-0.0996 (inactive),0.936 (inactive),0.574 (inactive),1.95 (inactive),0.223 (inactive),-0.262 (inactive),-0.133,0.114
COCCCNC(=O)[C@]1(Cc2ccccc2CN=[N+]=[N-])N=C(c2ccc(OCCCO)cc2)O[C@@H]1c1ccccc1N=[N+]=[N-],-1.99,0.234 (inactive),-4.37 (inactive),0.553 (inactive),1.24 (inactive),0.995 (inactive),0.703 (inactive),0.692 (inactive),-3.63,0.43
Cc1ccc(S(=O)(=O)N2[C@@H](c3ccccc3)C(C(=O)O)=CC[C@H]2c2ccc(F)cc2)cc1,0.0445,-0.93 (inactive),-0.3 (inactive),-0.667 (inactive),0.244 (inactive),-0.069 (inactive),-0.0944 (inactive),0.0973 (inactive),-0.858,0.142
CC(C)N1CC=CC23O[C@@H]4/C=C\CCCOC(=O)C4[C@H]2C(=O)N(C(C)CO)[C@@H]3C1=O (stereo not given in full),0.876,-1.69 (inactive),0.832 (inactive),-0.555 (inactive),0.0126 (inactive),0.14 (inactive),1.1 (inactive),0.906 (inactive),0.734,-0.102
O=C1c2ccccc2[C@@]2(Cc3ccccc3N(CC(F)(F)F)C2=O)[C@H](c2ccc(CO)cc2)N1Cc1ccccc1,-0.584,0.714 (inactive),-0.0925 (inactive),-17.8 (active),0.118 (inactive),-0.224 (inactive),0.117 (inactive),-1.66 (inactive),-0.341,-0.231
[N-]=[N+]=NCc1ccccc1[C@H]1OC(c2ccc(OCCCO)cc2)=N[C@@]1(Cc1ccccc1N=[N+]=[N-])C(N)=O,0.794,-2.02 (inactive),0.393 (inactive),-0.0773 (inactive),-0.0963 (inactive),0.77 (inactive),0.0162 (inactive),0.394 (inactive),-0.103,-0.0773
C=CCN1C(=O)[C@@]2(O[C@@H](CCO)[C@H]([Si](C)(C)c3ccc(OC)cc3)[C@H]2C)c2cc(N3CCCCC3=O)ccc21,-2.74,0.208 (inactive),-4.57 (inactive),-1.11 (inactive),0.568 (inactive),2.45 (inactive),1.16 (inactive),0.777 (inactive),-5.44,0.271
COCCCNC(=O)[C@@]1(c2ccc([N+](=O)[O-])cc2)CC(=O)N(C2CCCCC2)[C@@H]1c1ccc(CO)cc1I,0.545,-0.24 (inactive),0.678 (inactive),0.219 (inactive),0.966 (inactive),-0.251 (inactive),0.0675 (inactive),-0.279 (inactive),1.16,0.0449
COC(=O)[C@@]1(Cc2ccccc2)[C@H]2c3cc(C(=O)N(C)C)n(CCF)c3C[C@H]2CN1C(=O)c1ccccc1,-0.537,1.34 (inactive),-0.878 (inactive),0.288 (inactive),0.715 (inactive),0.155 (inactive),-0.407 (inactive),0.0857 (inactive),-0.329,0.0635
CCc1cccc(NC(=O)O[C@H]2[C@H](OC(=O)Nc3ccccc3-c3ccccc3)[C@H](OC(=O)Nc3ccccc3-c3ccccc3)[C@@H](OC)O[C@@H]2CO)c1,0.235,0.371 (inactive),-0.444 (inactive),-0.371 (inactive),0.537 (inactive),2.19 (inactive),-1.34 (inactive),-1.66 (inactive),-0.254,0.146
CCOC(=O)C[C@H]1[C@H](OC(=O)c2ccc(-c3ccccc3)cc2)[C@@H](NC(=O)C2CCCCC2)c2cc(OCCCO)ccc2N1C(=O)Cc1ccc(OC)cc1,-0.0995,0.857 (inactive),-0.456 (inactive),-0.175 (inactive),0.55 (inactive),-0.442 (inactive),0.0009 (inactive),0.0016 (inactive),-0.131,-0.144
CCCCC(=C=CC[C@@H](O)c1ccc(OCCO)cc1)CCO,1.02,-4.12 (inactive),1.54 (inactive),-2.3 (inactive),-0.0585 (inactive),0.271 (inactive),1.34 (inactive),0.672 (inactive),1.3,0.794
Cc1ccc(N2C(=O)c3ccccc3[C@@H](C(=O)NCCN3CCOCC3)[C@@H]2c2ccc(CO)cc2)nc1,0.925,0.473 (inactive),0.544 (inactive),0.434 (inactive),-0.618 (inactive),0.537 (inactive),0.193 (inactive),0.663 (inactive),0.547,0.0095
CCCCC(=C=CC[C@@H](O)c1ccccc1OCCO)C[C@@H](O)c1ccccn1,0.687,-1.72 (inactive),0.538 (inactive),-7.64 (inactive),0.354 (inactive),-0.506 (inactive),1.04 (inactive),0.52 (inactive),0.805,-0.287
COc1ccc([Si](C)(C)[C@H]2[C@H](CC(=O)N(CCO)Cc3ccccc3)O[C@@]3(C(=O)N(Cc4cccc(N5CCCCC5=O)c4)c4ccccc43)[C@@H]2C)cc1,-0.415,-0.0548 (inactive),-2.35 (inactive),-1.02 (inactive),1.77 (inactive),1.45 (inactive),0.72 (inactive),0.832 (inactive),-3.16,-0.0559
C=CCOC(=O)[C@H]1[C@@H]2C(=O)O[C@@H](c3ccccc3)[C@@H](c3ccccc3)N2[C@@H](c2ccc(OCCOC(=O)[C@@H]3C[C@@H]4C(=O)N[C@@H](Cc5ccccc5)C(=O)N4[C@@H]3c3ccc(O)cc3)cc2)[C@]12C(=O)Nc1ccc(I)cc12,-0.654,2.3 (inactive),-1.06 (inactive),0.684 (inactive),2.75 (inactive),2.92 (inactive),-0.588 (inactive),-0.508 (inactive),-0.721,0.349
COc1cccc(C)c1NC(=O)O[C@H]1[C@H](OC(=O)Nc2ccc3c(c2)OCO3)[C@H](OC(=O)Nc2ccc3c(c2)OCO3)[C@@H](OC)O[C@@H]1CO,-0.73,1.27 (inactive),-0.494 (inactive),-0.713 (inactive),0.606 (inactive),1.6 (inactive),0.84 (inactive),-0.0834 (inactive),-0.708,1.64
CCOC(=O)C1=CC[C@@H](c2ccccc2)N(S(=O)(=O)c2ccc(C)cc2)[C@@H]1C#N,0.794,-1.95 (inactive),-1.43 (inactive),-1.21 (inactive),-0.088 (inactive),0.455 (inactive),-0.337 (inactive),0.831 (inactive),-1.57,-0.207
CC(C)c1ccc(NN2C(C(O)C3=C[C@H]4C[C@@H](C3)C4(C)C)C=CC3C(=O)N(c4ccccc4)C(=O)C32)cc1 (stereo not given in full),-1.11,-1.8 (inactive),0.32 (inactive),0.0752 (inactive),0.863 (inactive),0.786 (inactive),-0.326 (inactive),-0.629 (inactive),0.319,0.339
Cc1ccc(S(=O)(=O)N2[C@@H](c3ccccc3)C(C(=O)O)=C[C@H]2C(C)(C)C)cc1,-0.809,-0.535 (inactive),-0.912 (inactive),0.0392 (inactive),0.257 (inactive),-1.13 (inactive),-0.773 (inactive),-0.0408 (inactive),-2.03,-0.18
Cc1ccc(S[C@]2(C(=O)NCc3ccccc3)CC(=O)N(Cc3ccccc3Cl)[C@@H]2c2ccc(CO)cc2)cc1,-1.46,-0.288 (inactive),0.464 (inactive),0.429 (inactive),0.338 (inactive),0.884 (inactive),-0.545 (inactive),-0.756 (inactive),0.335,0.0623
